Screens deposited in PubChem by Broad Institute.
BL2 CD40 inh: CD40 pathway inhibition in BL2 cells; BL2 NF-kB luciferase reporter, CD40L-induced, 4 h; inhibition, % at 10 µM; actives 0.94% (n = 83,000); AID 1053188;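 active = mean inhibition of at least 50% with a set share of replicates also reaching that level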
Large screens that a line does not name were inactive; ! = not confirmed by another sample; [ ] = remark or other dose. This is one part of a sample in which hits are shown more often than they occur.

C[C@H]1CN([C@@H](C)CO)C(=O)c2c(c3ccccc3n2C)-c2ccccc2CO[C@@H]1CN(C)C(=O)Nc1cccc(C(F)(F)F)c1	BL2 CD40 inh 64[25 µM]
CCC(=O)c1ccc2c(c1)OCCO2	none
O=C(C[C@@H]1CC[C@@H]2NC[C@H](O)COC[C@H]2O1)NCc1ccc2c(c1)OCO2	none
CCN(CC(=O)Nc1cc(Cl)ccc1C)C(=O)CSCc1c(C)noc1C	none
N#C[C@@H]1[C@H](c2ccc(C3=CCCCC3)cc2)[C@H](CO)N1S(=O)(=O)c1cccc(F)c1	none
C(=NN=C1c2ccccc2-c2ccccc21)c1c[nH]c2ccccc12	none
COCC(=O)Nc1ccc2c(c1)[C@@H]1C[C@H](CC(=O)N[C@@H](C)c3ccccc3)O[C@@H](CO)[C@@H]1O2	none
O=C(Nc1ccc(S(=O)(=O)N2CCCC2)cc1)c1ccc(OCC2CCCO2)cc1 (stereo not given)	none
Cc1nc(Nc2nc3ccccc3o2)nc(C)c1C	none
COCC#Cc1ccc([C@@H]2[C@@H](CO)N3C(=O)CN(C(=O)C4CCCC4)C[C@H]23)cc1	none
C[C@H](CO)N1C[C@H](C)[C@H](CN(C)S(=O)(=O)c2ccccc2)OCc2ccccc2-c2c(n(C)c3ccccc23)C1=O	none
C[C@H](CO)N1C[C@H](C)[C@@H](CN(C)Cc2ccc(Cl)c(Cl)c2)OCCCC[C@H](C)Oc2ccc(NS(=O)(=O)c3cccs3)cc2C1=O	BL2 CD40 inh 51[25 µM]
C[C@H]1CN(C)C(=O)Cc2ccccc2O[C@@H]1CN(C)C	none
O=C(c1ccc(F)cc1)N1C[C@@H]2N[C@H](C1)C2c1ccc(/C=C/c2ccccc2)cc1 (stereo not given in full)	BL2 CD40 inh 50![25 µM]
COc1ccc(S(=O)(=O)Nc2cccc3c2O[C@@H](CN(C)CC2CCCCC2)[C@@H](C)CN([C@@H](C)CO)C3=O)cc1	none
CC(C)NC(=O)N(C)C[C@@H]1OCc2ccccc2-c2c(n(C)c3ccccc23)C(=O)N([C@H](C)CO)C[C@@H]1C	none
CO[C@@H]1CN(C)C(=O)c2cc(NC(=O)c3cc(C)on3)ccc2OC[C@@H](C)N(C(=O)C2CC2)C[C@H]1C	none
c1ccc(CCSc2nccn2-c2ccccc2)cc1	BL2 CD40 inh active
N#C[C@@H]1[C@@H](c2ccc(C#Cc3ccc(F)cc3)cc2)[C@H](CO)N1C(=O)C1CCCC1	none
CC(C)NC(=O)N1[C@H](CO)[C@@H](c2ccc(C#CC3CCCCC3)cc2)[C@@H]1C#N	none
COc1ccc(CNC(=O)C[C@H]2C=C[C@H](NC(=O)c3cccc(F)c3)[C@H](CO)O2)cc1	none
COc1ccc(S(=O)(=O)Nc2ccc3c(c2)C(=O)N([C@H](C)CO)C[C@@H](C)[C@H](CN(C)C(=O)Nc2ccc(C(F)(F)F)cc2)OCCCC[C@@H](C)O3)cc1	none
C[C@@H]1CN([C@@H](C)CO)C(=O)Cc2cc(NS(=O)(=O)c3ccc(F)cc3)ccc2O[C@H]1CN(C)Cc1ccc(C(F)(F)F)cc1	BL2 CD40 inh 72
O=C(COc1cccnc1[N+](=O)[O-])Nc1c(Cl)cccc1Cl	none
CCc1csc(N2[C@@H](C#N)[C@@H](c3ccc(C#Cc4ccc(F)cc4)cc3)[C@@H]2CO)n1	none
C[C@H](CO)N1C[C@H](C)[C@H](CN(C)C)Oc2ccc(NC(=O)Nc3ccc4c(c3)OCO4)cc2C1=O	none
CC(=O)Nc1ccc2c(c1)CC(=O)N(C)C[C@@H](C)[C@H](CN(C)C(C)=O)O2	none
O=C(C1CCCC1)N1C[C@@H]2N[C@H](C1)C2c1ccc(/C=C/c2ccccc2)cc1 (stereo not given in full)	BL2 CD40 inh 49!
CCCNC(=O)N1CC2(C1)[C@H](c1ccccc1)[C@@H](CO)N2CC1CCOCC1	none
CCS(=O)(=O)N1CC2(CN(CC3CCOCC3)[C@H](CO)c3c2c2ccc(OC)cc2n3C)C1	none
O=CNc1cc(-c2ccccc2)cn2c(-c3ccc(F)c(Cl)c3)cnc12	none
CCC(=O)N1[C@@H]2Cn3c(ccc(-c4ccccc4F)c3=O)[C@H]1[C@@H](C(=O)NC1CCCC1)[C@@H]2CO	none
O=C(NCC1CC1)[C@@H]1[C@@H](CO)[C@@H]2Cn3c(ccc(-c4cccnc4)c3=O)[C@H]1N2C(=O)C1CCC1	none
COc1ccc(-c2nc(NC(=O)c3nc4nccc(C)n4n3)sc2C)cc1	none
CC(=O)NCCc1ccc(C(=O)COC(=O)C2CCCCC2)cc1	BL2 CD40 inh 54
CC(=NNc1nc2ccccc2s1)c1ncccn1	none
CO[C@H]1CN(C)C(=O)c2cc(NC(=O)C3CCCC3)ccc2OC[C@H](C)NC[C@H]1C	none
O=S(=O)(c1ccc(F)cc1)N1[C@@H]2CNC[C@H]1C2c1ccc(-c2cccc(F)c2)cc1 (stereo not given in full)	none
COc1ccc(NC(=O)Nc2ccc3c(c2)C(=O)N([C@@H](C)CO)C[C@H](C)[C@@H](CN(C)S(=O)(=O)c2ccc(OC)cc2)O3)cc1	none
OC[C@@H]1[C@H](c2ccc(-c3cccnc3)cc2)[C@H]2CN(Cc3ccccn3)CCCCN12	none
CC(=NNc1nc2ccccc2o1)c1cc2ccccc2cn1	none
C[C@H](CO)N1C[C@H](C)[C@@H](CN(C)C(=O)Nc2ccccc2C(F)(F)F)OCc2ccccc2-c2c(n(C)c3ccccc23)C1=O	none
N#Cc1ccc(-c2ccc(C3[C@@H]4CN(C(=O)C5CC5)C[C@H]3N4)cc2)cc1 (stereo not given in full)	BL2 CD40 inh 63!
O=C(CN1C(=O)NC(c2ccccc2)(c2ccccc2)C1=O)Nc1cccnc1Cl	none
CC(C)(C)OC(=O)COc1cc(OCC(=O)OC(C)(C)C)c2c(=O)cc(-c3ccccc3)oc2c1	BL2 CD40 inh 57!
C[C@H]1CN([C@@H](C)CO)C(=O)c2c(c3ccccc3n2C)-c2ccccc2CO[C@H]1CN(C)S(=O)(=O)c1ccccc1	none
CN1c2ccc(-c3cccc(F)c3)cc2[C@@H]2[C@@H](CCN2C(=O)C2CCC2)[C@@H]1CO	none
N=C(N)c1ccc(OCCCCCOc2ccc(C(=N)N)cc2)cc1	BL2 CD40 inh 62
COCC(=O)N1[C@@H](C#N)[C@@H](c2ccc(C3=CCCCC3)cc2)[C@@H]1CO	none
O=C(c1nnsc1S(=O)(=O)c1ccc(Cl)cc1)N1CCOCC1	BL2 CD40 inh 97
N#C[C@@H]1[C@@H](c2ccc(C#CC3CCCC3)cc2)[C@H](CO)N1C(=O)Nc1ccc(F)cc1	none
COc1ccc2c3c([nH]c2c1)[C@@H](CO)NCC31CCN(Cc2ccc(F)cc2)CC1	none
Cn1c(SCc2nc3ccccc3n2CCO)nc2ccccc21	none
COc1ccc2c3c(n(C)c2c1)[C@H](CO)N(Cc1ccncc1)CC31CN(C(=O)Nc2cccc(F)c2)C1	none
CN(C)C(=O)c1cccc(-c2ccc3c(c2)[C@@H]2[C@@H](CCN2C(=O)C2CCC2)[C@@H](CO)N3)c1	none
N#Cc1ccc(-c2ccc(C3[C@@H]4CN(C(=O)c5cccnc5)C[C@H]3N4)cc2)cc1 (stereo not given in full)	none
COc1ccc(NC(=O)Nc2ccc3c(c2)C(=O)N([C@@H](C)CO)C[C@@H](C)[C@@H](CN(C)Cc2ccc(C(F)(F)F)cc2)OCCCC[C@@H](C)O3)cc1	none
N#C[C@@H]1[C@@H](c2ccc(C#Cc3ccccc3F)cc2)[C@H](CO)N1C(=O)C1CCCC1	none
N#C[C@@H]1[C@H](c2ccc(C#Cc3ccccc3F)cc2)[C@@H](CO)N1C(=O)c1cccnc1	BL2 CD40 inh 77.7[25 µM]
Cc1nc2c(=O)n(C)c(=O)n(C)c2nc1Cl	BL2 CD40 inh 105
COc1ccc(-c2ccc(NC(=O)c3ccco3)cc2)nn1	BL2 CD40 inh 82.4
C/C=C/c1cccc(-c2nc(C(=O)NC3Cc4ccccc4C3)cc3c2[C@H](CCO)N(C(C)=O)C3)c1	none
O=C(C[C@H]1CC[C@@H](NC(=O)NC2CCCCC2)[C@H](CO)O1)NCc1ccc(F)cc1	none
O=C(COC(=O)c1cc([N+](=O)[O-])ccc1N1CCOCC1)Nc1cc(F)ccc1F	none
N#C[C@@H]1[C@@H](c2ccccc2)[C@@H](CO)N1C(=O)c1cccnc1	none
COc1cccc(NC(=O)C[C@H]2CC[C@@H]3[C@H](COc4ccc(NC(=O)C5CCCC5)cc4C(=O)N3C)O2)c1	none
